From PubChem BioAssay
5HT1E ag = 5-HT1E receptor agonists, primary screen, cell-based, HTS. hit rate 0.69% among 65,000. 5-hydroxytryptamine receptor 1E (Homo sapiens), P28566. AID 574, 2007. activation, % at 6 µM. CHO 5-HT1E Ga15 NFAT-bla reporter, FRET; 0% DMSO wells, 100% control agonist wells;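 active = activation above a set limit, the screen-wide mean activation plus 3 SD, cut at about 8.5% in these data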
HTR1E antagonist = 5-HT1E receptor antagonists, primary screen, cell-based, HTS; 5-hydroxytryptamine receptor 1E (Homo sapiens), P28566; CHO 5-HT1E Ga15 NFAT-bla reporter, FRET, antagonist; inhibition, % at 6 µM; hit rate 0.99% among 65,000;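 active = inhibition above a set limit, the mean inhibition across every tested compound plus 3 SD, cut at about 29% in these data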;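 note: signal is the 460 over 535 nm emission ratio of beta-lactamase substrate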
Her2 expr inh = inhibitors of Her2 protein expression, primary screen, SKBR-3 cells, AlphaScreen, 66K library | Receptor tyrosine-protein kinase erbB-2 (Homo sapiens), P04626 | SKBR-3 HER2 protein level, 18-24 h; active compounds read low | HER2 level % of control, % at 10 µM | hit rate 0.69% among 65,000 | AID 645, 2007;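 active = HER2 level under 5% of the carrier-only control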;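 note: lower value means stronger loss of Her2 protein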
Target sequence (P04626 whole entry, looked up): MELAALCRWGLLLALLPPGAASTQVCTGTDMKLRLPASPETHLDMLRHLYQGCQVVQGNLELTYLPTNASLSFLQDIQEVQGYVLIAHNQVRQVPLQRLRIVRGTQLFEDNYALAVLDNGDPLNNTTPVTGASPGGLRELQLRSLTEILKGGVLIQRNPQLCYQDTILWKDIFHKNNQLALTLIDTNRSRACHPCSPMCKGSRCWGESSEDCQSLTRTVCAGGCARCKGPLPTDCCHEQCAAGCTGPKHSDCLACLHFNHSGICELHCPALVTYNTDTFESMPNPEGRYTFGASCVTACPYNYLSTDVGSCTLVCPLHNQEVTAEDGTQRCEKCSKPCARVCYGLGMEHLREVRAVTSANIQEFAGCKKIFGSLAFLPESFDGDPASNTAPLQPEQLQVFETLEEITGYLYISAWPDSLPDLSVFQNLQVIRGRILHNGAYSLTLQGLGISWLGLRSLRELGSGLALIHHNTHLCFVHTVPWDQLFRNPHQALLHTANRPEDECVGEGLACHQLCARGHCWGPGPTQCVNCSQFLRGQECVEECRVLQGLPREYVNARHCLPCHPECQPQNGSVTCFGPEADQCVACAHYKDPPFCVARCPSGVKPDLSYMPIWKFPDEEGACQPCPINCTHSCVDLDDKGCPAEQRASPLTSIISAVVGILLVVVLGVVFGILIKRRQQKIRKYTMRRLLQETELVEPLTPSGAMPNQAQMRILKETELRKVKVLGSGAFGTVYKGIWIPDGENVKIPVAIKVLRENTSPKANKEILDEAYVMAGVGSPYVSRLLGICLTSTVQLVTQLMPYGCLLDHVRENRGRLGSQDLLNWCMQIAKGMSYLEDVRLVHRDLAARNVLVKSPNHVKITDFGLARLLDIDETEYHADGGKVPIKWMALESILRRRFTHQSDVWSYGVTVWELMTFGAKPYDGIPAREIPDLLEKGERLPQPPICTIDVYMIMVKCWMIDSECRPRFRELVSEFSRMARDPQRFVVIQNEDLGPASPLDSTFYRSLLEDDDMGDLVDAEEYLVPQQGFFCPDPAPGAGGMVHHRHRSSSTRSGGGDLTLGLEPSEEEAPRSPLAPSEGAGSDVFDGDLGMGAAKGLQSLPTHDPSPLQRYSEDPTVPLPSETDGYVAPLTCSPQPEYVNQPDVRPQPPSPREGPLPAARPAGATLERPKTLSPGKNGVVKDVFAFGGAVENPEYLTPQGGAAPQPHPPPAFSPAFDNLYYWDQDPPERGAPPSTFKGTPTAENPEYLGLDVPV
HTR1A agonist = human 5-HT1a receptor agonists, primary screen, cell-based, CHO, Ga15 NFAT-bla reporter; 5-hydroxytryptamine receptor 1A (Homo sapiens), P08908; CHO 5-HT1a Ga15 NFAT-bla reporter, FRET ratio; 0% basal, 100% maximal reference agonist; activation, % at 10 µM; hit rate 0.56% among 65,000;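 active = activation above the screen-wide mean activation plus 3 SD, cut at about 19% in these data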
5HT1a antag = human 5-HT1a receptor antagonists, primary screen, cell-based, CHO, Ga15 NFAT-bla reporter. 5-hydroxytryptamine receptor 1A (Homo sapiens), P08908. hit rate 0.68% among 62,000. inhibition, % at 10 µM. AID 612, 2007. CHO 5-HT1a Ga15 NFAT-bla reporter, antagonist mode;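 active = inhibition above the mean of all tested compounds plus 3 SD, cut at about 43% in these data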;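 note: receptor stimulated by 5-CT agonist at 100 nM near EC80; beta-lactamase reporter measured by ratiometric fluorescence of a cleavable substrate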
Each line names hits and unclear results; the compound was inactive in the other large screens. Shown are actives, neighbours in structure and some others; about 3% of the full set was active somewhere.

Cc1ccc2c(c1)NC(=O)C(CC(=O)NCCCN1CCN(c3cc(C)ccc3C)CC1)O2 (configuration not stated)	5HT1a antag 47
COCCN1Cc2cccc(C(=O)NCc3ccc4c(c3)OCO4)c2C1=O	HTR1A agonist 238
CN(C)C(=O)CSc1cccc2cccnc12	HTR1E antagonist 39.2
CCOc1ccccc1N1CCN(S(=O)(=O)c2cccc3nsnc23)CC1	none
CCOC(=O)c1c(N)c(C#N)cn1-c1ccccc1	none
CCOc1cc2[nH]c(=S)n(CCCN3CCOCC3)c(=O)c2cc1OCC	none
O=C(Cn1cccc1)NCc1cccs1	none
Cc1ccc(-c2noc(CCC(=O)NCCc3ccccc3Cl)n2)cc1	5HT1E ag 21
COc1ccc(C(OC(=O)c2ccco2)C(=O)NC2CCCCC2)cc1OC (configuration not stated)	none
CCCCc1c(C)c2ccc(OC)c(/C(C)=N\O)c2oc1=O	none
COc1ccc(C2=Nn3c(nnc3-c3cccnc3)SC2)cc1OC	HTR1E antagonist 34 (no result: 5HT1a antag)
CNC(=O)c1ccsc1NC(=O)c1ccccc1	none
Cc1ccccc1-c1nc(CN2CCC(C(=O)NCCCN3CCCC3)CC2)c(C)o1	5HT1E ag 17
Cn1c(=O)c2c(nc(N3CCCCCC3)n2CC(=O)c2ccccc2)n(C)c1=O	none
CCOC(=O)c1oc2ccccc2c1NC(=O)COC	none
Cn1c(N2CCOCC2)nc(-c2ccccc2)c1-c1ccccc1	5HT1E ag 20
CCOc1ccc(-n2c(SCc3nc(-c4cccs4)no3)nnc2-c2ccncc2)cc1	5HT1a antag 49.5
COc1ccc(N2CCN(c3oc(COc4ccccc4Cl)nc3C#N)CC2)cc1	5HT1a antag 49.5 (no result: Her2 expr inh)
COC(=O)c1ccccc1NC(=O)NCc1ccc2c(c1)OCO2	HTR1E antagonist 31
O=C(OC(C(=O)NC1CCCC1)c1ccccc1F)c1ccco1 (configuration not stated)	HTR1A agonist 156
COc1cccc(-c2cn3nc(C)c(C)nc3n2)c1	none
CCOC(=O)c1[nH]c2ccc(OC)cc2c1NC(=O)CN1CCN(c2ccccn2)CC1	HTR1A agonist 29 (no result: 5HT1a antag)
COC(=O)/C(=C1/Oc2cc(C)oc(=O)c2S1)C(F)(F)F	HTR1E antagonist 78, Her2 expr inh -15 (no result: 5HT1a antag)
O=C(O)C1CSCN1S(=O)(=O)c1cccc2nsnc12 (configuration not stated)	5HT1E ag 9.7 (no result: 5HT1a antag)
CN1CCN(Cc2cc(COCc3ccccc3)c3cccnc3c2O)CC1	HTR1E antagonist 48
CN(CC(=O)N1CCc2ccccc21)S(=O)(=O)c1cccc2cccnc12	none
COc1ccccc1NC(=O)CCC(=O)Nc1nnc(C(F)(F)F)s1	none
COCC(C)NC(=O)CCS(=O)(=O)c1nc(-c2ccc(OC)cc2)cc(C(F)(F)F)n1 (configuration not stated)	Her2 expr inh -19.6
O=C(c1n[nH]c(=O)c2ccccc12)N1CCN(c2ccccc2)CC1	Her2 expr inh -20
CCCSC1=N/C(=C\C=C\c2ccco2)C(=O)S1	Her2 expr inh -3.4
O=C(NC1CCC(NC(=O)C2CCCO2)CC1)C1CCCO1 (configuration not stated)	none
Cc1ccc(Nc2cc(C)nn2-c2nc(C)cc(=O)[nH]2)cc1	HTR1E antagonist 74, 5HT1a antag 61
Cc1c(C(=O)NCCc2ccccc2)oc2ccc(S(=O)(=O)N3CCOCC3)cc12	none
Cc1ccc(C2CC(=O)N3CN(c4ccc(Br)cc4)CSC3=C2C#N)o1 (configuration not stated)	Her2 expr inh -19.5
N#CC1=C2SCCN2C(=O)C(C#N)C12CCCCC2 (configuration not stated)	none
COc1ccc(NC(C)=O)c2nc(C)c(C)nc12	HTR1E antagonist 30
COc1ccc(C(=O)Nc2cccc3c2C(=O)NC3=O)cc1S(=O)(=O)N1CCOCC1	none
NC(=O)CN1CCN(c2ccccc2F)CC1	none
Cc1ccc(-c2ccc(S(=O)(=O)N3CCN(C)CC3)cc2)cc1	none
